Records with an inconclusive call do not appear. Values without a mark were called inactive. Active and inactive are the calls of the source. Calls come from the whole dose curve.
The compounds below were run against Acetylcholinesterase (Homo sapiens) (UniProt P22303) (assay: Acetylcholinesterase (AChE) small molecule antagonists: fluorescence cell-based qHTS assay (AID 1347398; note: nearly all actives have a fitted effect of over 50% in size)). Details: SH-SY5Y cells; Potency: AChE activity; outcome: AChE activity; series mostly up to 115 µM; activity change, negative = inhibition: at the top concentration.
In short: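 SH-SY5Y, 2,000 cells/well, attached overnight; cmpd 30 min 37 C; acetylthiocholine/Thiolite Green cocktail 40 min RT; fluorescence Ex/Em 490/520 nm.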
% is set by controls: 0 for no effect and ±100 for the full control effect; potency is the fitted concentration of half-maximal effect.

Sequence of Acetylcholinesterase (Homo sapiens) (P22303 whole entry, looked up): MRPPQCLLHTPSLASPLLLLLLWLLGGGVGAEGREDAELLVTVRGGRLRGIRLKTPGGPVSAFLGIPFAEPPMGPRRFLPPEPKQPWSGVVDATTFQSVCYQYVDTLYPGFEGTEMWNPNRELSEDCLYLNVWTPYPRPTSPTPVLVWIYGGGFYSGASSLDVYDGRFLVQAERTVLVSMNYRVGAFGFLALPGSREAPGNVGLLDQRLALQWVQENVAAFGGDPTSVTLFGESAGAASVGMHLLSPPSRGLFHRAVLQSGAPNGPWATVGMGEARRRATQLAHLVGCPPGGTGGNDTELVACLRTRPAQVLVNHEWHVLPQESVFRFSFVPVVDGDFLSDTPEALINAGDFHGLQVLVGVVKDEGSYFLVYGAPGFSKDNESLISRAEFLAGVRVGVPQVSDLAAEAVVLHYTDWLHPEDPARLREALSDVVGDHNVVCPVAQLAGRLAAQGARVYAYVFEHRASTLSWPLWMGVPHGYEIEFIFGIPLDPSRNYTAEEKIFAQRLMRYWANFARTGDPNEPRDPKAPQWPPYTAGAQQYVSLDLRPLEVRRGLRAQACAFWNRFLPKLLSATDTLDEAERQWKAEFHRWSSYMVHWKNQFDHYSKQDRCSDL

SMILES	activity change, negative = inhibition	Potency
O=C(O)c1cccc(-c2noc(-c3ccccc3F)n2)c1	0.969% [at 53.7 µM]	
CCC(OCCCOC)OC(C)=O (stereo not drawn)	-5.64%	
OCCN1CN(CCO)CN(CCO)C1	5.45%	
CCN(CC)c1ccc2c(-c3ccc(S(=O)(=O)O)cc3S(=O)(=O)[O-])c3ccc(=[N+](CC)CC)cc-3oc2c1		41.2 µM (active)
Cc1cccc(N(C)C)c1	3.25%	
CCCCCCCCCOC(=O)c1ccccc1C(=O)OCCCCCCCCC	-9.21%	
CC1=C(O)C(=O)C(C)O1 (stereo not drawn)	8.69%	
CCCCCCCCCCCCS(=O)(=O)Cl	0.319% [at 23.8 µM]	
CN1[C@@H]2CC[C@H]1CC(OC(=O)C(O)c1ccccc1)C2 (stereo partly drawn)	10.3% [at 53.7 µM]	
CC(C(=O)O)c1ccc2c(c1)Cc1cccnc1O2 (stereo not drawn)	2.71% [at 53.7 µM]	
CCCCCCCCCC(C)=O	-2.76%	
CC1=NS(=O)(=O)c2cc(Cl)ccc2N1	-6.56% [at 53.7 µM]	
O=S(=O)(O)c1ccccc1O	0.629%	
N#Cc1ccc(C/C(=N/NC(=O)Nc2ccc(OC(F)(F)F)cc2)c2cccc(C(F)(F)F)c2)cc1	-0.907%	
CC(=O)c1c(C)cc(C(C)(C)C)cc1C	-1.28%	
[Ca+2]	-0.689%	
O=C1NC(=O)c2cc([N+](=O)[O-])ccc21	-15.7%	
OC[C@H]1O[C@@H](O[C@@H]2[C@@H](CO)O[C@](O)(CO)[C@H]2O)[C@H](O)[C@@H](O)[C@H]1O	1.15% [at 53.7 µM]	
CC(=O)CCC1=C(C)CCCC1(C)C	1.06%	
COc1cccc(Br)c1	7.94%	
Cc1ccc2sc3cccc(C)c3c2c1	-0.113%	
COc1ccc2cccc(CCNC(C)=O)c2c1	-1.71% [at 53.7 µM]	
COc1ccc(OC)c(Cl)c1	-1.1%	

Reference: PubChem BioAssay (Tox21)
